{"source": "PubChem BioAssay (NCI)", "note": "About 83,000 compounds went through this panel and 20% of them were active in at least one assay; those are over-represented in the sample as a whole.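 Interpretation: 100, growth as untreated; towards 0, rising growth inhibition; 0, no net growth; 0 to -100, cell death. Compounds scoring below 10 were considered active.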 A number with no mark means an inactive call. The source made the active and inactive calls.", "data": [{"system": "MALME-3M melanoma", "experiment": "NCI-60 one-dose screen, 48 h (100 = growth as untreated, 0 = no growth, -100 = all killed)", "conditions": "10 µM unless noted", "values": [{"smiles": "CC(=O)Oc1ccccc1C(=O)N=C1[Se]CCCN1C(=O)c1ccccc1OC(C)=O", "growth": "-27.1% (active)"}, {"smiles": "O=C1NC(=O)C(Cn2cnc3ccccc32)N1", "note": "(centres undefined)", "growth": "103%"}, {"smiles": "O=C1CCC(C(=O)NCCNCCNC(=O)C2CCC(=O)N2)N1", "note": "(centres undefined)", "growth": "105%"}, {"smiles": "COc1cccc(-c2nc(-c3ccc(NC(=O)c4ccccc4)cc3)[nH]c2-c2ccnc(Br)c2)c1", "growth": "28.7%"}, {"smiles": "Nc1cc2c(cc1Br)-c1cc(Cl)ccc1C2=O", "growth": "107%"}, {"smiles": "COc1cc2cc(Oc3ccc(NC(=O)Nc4cc(C(F)(F)F)cc(C(F)(F)F)c4)cc3)c(C)nc2cc1OCCN1CCOCC1", "growth": "28.1%"}, {"smiles": "CCCCOc1nc2ccc(OC)cc2cc1-c1cc(-c2ccc(Cl)cc2)nc(-c2ccc(Cl)cc2)c1", "growth": "100%"}, {"smiles": "COc1ccc(N2C(=O)C(Oc3ccccc3)C2c2ccc(C)cc2)cc1", "note": "(centres undefined)", "growth": "93.4%"}, {"smiles": "CC(C)c1cc(C(C)C)c(S(=O)(=O)Oc2ccc(NC(=O)c3ccc(Cl)cc3)cc2)c(C(C)C)c1", "growth": "53.8%"}, {"smiles": "COc1cc(C2CC(c3cccc(Br)c3)=NN2C(C)=O)cc(OC)c1OC", "note": "(centres undefined)", "growth": "54.2%"}, {"smiles": "Brc1ccc2[nH]cc(-c3nc(-c4c[nH]c5ccncc45)cs3)c2c1", "growth": "-83.6% (active)"}, {"smiles": "O=C(N/N=C/c1c(Cl)cccc1Cl)c1ccc(C(F)(F)F)nc1Nc1cccc(C(F)(F)F)c1", "growth": "5.8% (active)"}, {"smiles": "Cc1[nH]c(C(=O)Nc2ccc(C(=O)N3CCNCC3)cc2OC(C)C)c(Cl)c1Cl", "growth": "72.6%"}, {"smiles": "O=c1c2cc(F)cc(Cl)c2sc2c(NCCCNCCO)nc3ccccc3c12", "growth": "99.8%"}, {"smiles": "Cc1[nH]c(C(=O)Nc2ccc(C(=O)NCCN)cc2OC(C)C)c(Cl)c1Cl", "growth": "63.3%"}, {"smiles": "O=C(S)CNC(=O)c1ccccc1", "growth": "84.2%"}, {"smiles": "COc1cccc(OC)c1C(=O)N[C@@H]1C(=O)N2[C@@H]1SC(C)(C)[C@@H]2C(=O)O", "growth": "93.9%"}, {"smiles": "CCCCn1c(-c2ccc(C(=O)O/N=C(\\N)c3ccc(OC)cc3)cc2)nc(-c2ccccc2)c1-c1ccccc1", "growth": "-51.7% (active)"}, {"smiles": "CCCCCCN(CCCCCC)c1ccc(/C=C2/SC(=O)NC2=O)c(C)c1", "growth": "72.9%"}, {"smiles": "COc1cc(C(=O)N2N=C(c3ccc(S(C)(=O)=O)cc3)CC2c2ccco2)cc(OC)c1OC", "note": "(centres undefined)", "growth": "61.7%"}, {"smiles": "COc1ccc(-c2cc(-c3ccc(Cl)cc3)c(C#N)c(=O)n2CCCCCC(=O)Nc2ccccc2N)cc1", "growth": "39%"}, {"smiles": "COc1cccc(-c2nn(-c3ccccc3)cc2-c2ccnc(N3CCOCC3)c2)c1", "growth": "90.7%"}, {"smiles": "COc1cc(CNS(=O)(=O)c2ccc(C)cc2)ccc1OCc1cn(-c2ccccc2)nn1", "growth": "99.7%"}, {"smiles": "O=C(CCOCCNC(=O)COc1ccc2c(c1)OCC(c1ccc(F)cc1)C2=O)NCCCC(O)(P(=O)(O)O)P(=O)(O)O", "note": "(centres undefined)", "growth": "113%"}, {"smiles": "COc1ccc(C(=O)n2nc(-c3ccccc3)nc2N)cc1OC", "growth": "102%"}, {"smiles": "Cc1cc(C)c(-c2c(N)cc(Br)cc2Br)c(N)c1", "growth": "26.9%"}, {"smiles": "[O-][n+]1c2ccccc2[n+]([O-])c2c3ccccc3[nH]c21", "growth": "110%"}, {"smiles": "Cc1c(C(=O)/C=C/Nc2c(Cl)cc(S(N)(=O)=O)cc2Cl)sc2nc3ccccc3n12", "growth": "105%"}, {"smiles": "Cc1ccc(C(C)C)cc1C(=O)C[n+]1ccccc1", "growth": "95.9%"}, {"smiles": "COc1ccc2c(c1)/C(=C/c1sc(=S)n(Cc3ccco3)c1O)C=N2", "growth": "49.1%"}, {"smiles": "Cc1cc2[nH]c(=O)c3c4ncccc4cn3c2cc1C", "growth": "70.1%"}, {"smiles": "Cc1nc2ccccc2c(/C=C/c2ccccc2)c1C(=O)/C=C/c1ccc(C(F)(F)F)cc1", "growth": "-61.4% (active)"}, {"smiles": "CN1CCN(CC(=O)N2c3cccc4cccc(c34)N(C(=O)CN3CCN(C)CC3)C2c2cn(-c3ccccc3)nc2-c2cccc([N+](=O)[O-])c2)CC1", "growth": "-86.7% (active)"}, {"smiles": "Cc1ccc(S(=O)(=O)N/N=C/C2(c3ccccc3)CC2)cc1", "growth": "110%"}, {"smiles": "COc1cc(Nc2cn[nH]c2-c2ccc(Cl)cc2)cc(OC)c1OC", "growth": "38.1%"}, {"smiles": "CNC(=O)c1cc(-n2ccc3cc(NC(=O)c4ccc(N5CCOCC5)c(C(F)(F)F)c4)ccc32)ccn1", "growth": "73.9%"}, {"smiles": "CN1CCN(c2ccc(-c3cc4c(Nc5ccc(F)c(Cl)c5)ncnn4c3)cc2)CC1", "growth": "28.5%"}]}, {"system": "MDA-MB-231 breast", "experiment": "NCI-60 one-dose screen, 48 h (100 = growth as untreated, 0 = no growth, -100 = all killed)", "conditions": "10 µM unless noted", "values": [{"smiles": "CC(=O)Oc1ccccc1C(=O)N=C1[Se]CCCN1C(=O)c1ccccc1OC(C)=O", "growth": "-57.6% (active)"}, {"smiles": "O=C1NC(=O)C(Cn2cnc3ccccc32)N1", "note": "(centres undefined)", "growth": "103%"}, {"smiles": "O=C1CCC(C(=O)NCCNCCNC(=O)C2CCC(=O)N2)N1", "note": "(centres undefined)", "growth": "121%"}, {"smiles": "COc1cccc(-c2nc(-c3ccc(NC(=O)c4ccccc4)cc3)[nH]c2-c2ccnc(Br)c2)c1", "growth": "34.2%"}, {"smiles": "Nc1cc2c(cc1Br)-c1cc(Cl)ccc1C2=O", "growth": "79.8%"}, {"smiles": "COc1cc2cc(Oc3ccc(NC(=O)Nc4cc(C(F)(F)F)cc(C(F)(F)F)c4)cc3)c(C)nc2cc1OCCN1CCOCC1", "growth": "1.49% (active)"}, {"smiles": "CCCCOc1nc2ccc(OC)cc2cc1-c1cc(-c2ccc(Cl)cc2)nc(-c2ccc(Cl)cc2)c1", "growth": "93.5%"}, {"smiles": "COc1ccc(N2C(=O)C(Oc3ccccc3)C2c2ccc(C)cc2)cc1", "note": "(centres undefined)", "growth": "101%"}, {"smiles": "CC(C)c1cc(C(C)C)c(S(=O)(=O)Oc2ccc(NC(=O)c3ccc(Cl)cc3)cc2)c(C(C)C)c1", "growth": "52.1%"}, {"smiles": "COc1cc(C2CC(c3cccc(Br)c3)=NN2C(C)=O)cc(OC)c1OC", "note": "(centres undefined)", "growth": "4.94% (active)"}, {"smiles": "Brc1ccc2[nH]cc(-c3nc(-c4c[nH]c5ccncc45)cs3)c2c1", "growth": "-84.4% (active)"}, {"smiles": "O=C(N/N=C/c1c(Cl)cccc1Cl)c1ccc(C(F)(F)F)nc1Nc1cccc(C(F)(F)F)c1", "growth": "11.3%"}, {"smiles": "Cc1[nH]c(C(=O)Nc2ccc(C(=O)N3CCNCC3)cc2OC(C)C)c(Cl)c1Cl", "growth": "22.9%"}, {"smiles": "O=c1c2cc(F)cc(Cl)c2sc2c(NCCCNCCO)nc3ccccc3c12", "growth": "48.8%"}, {"smiles": "Cc1[nH]c(C(=O)Nc2ccc(C(=O)NCCN)cc2OC(C)C)c(Cl)c1Cl", "growth": "-27% (active)"}, {"smiles": "O=C(S)CNC(=O)c1ccccc1", "growth": "97.6%"}, {"smiles": "COc1cccc(OC)c1C(=O)N[C@@H]1C(=O)N2[C@@H]1SC(C)(C)[C@@H]2C(=O)O", "growth": "102%"}, {"smiles": "CCCCn1c(-c2ccc(C(=O)O/N=C(\\N)c3ccc(OC)cc3)cc2)nc(-c2ccccc2)c1-c1ccccc1", "growth": "-6.79% (active)"}, {"smiles": "CCCCCCN(CCCCCC)c1ccc(/C=C2/SC(=O)NC2=O)c(C)c1", "growth": "111%"}, {"smiles": "COc1cc(C(=O)N2N=C(c3ccc(S(C)(=O)=O)cc3)CC2c2ccco2)cc(OC)c1OC", "note": "(centres undefined)", "growth": "66.4%"}, {"smiles": "COc1ccc(-c2cc(-c3ccc(Cl)cc3)c(C#N)c(=O)n2CCCCCC(=O)Nc2ccccc2N)cc1", "growth": "55.6%"}, {"smiles": "COc1cccc(-c2nn(-c3ccccc3)cc2-c2ccnc(N3CCOCC3)c2)c1", "growth": "85.1%"}, {"smiles": "COc1cc(CNS(=O)(=O)c2ccc(C)cc2)ccc1OCc1cn(-c2ccccc2)nn1", "growth": "95.4%"}, {"smiles": "O=C(CCOCCNC(=O)COc1ccc2c(c1)OCC(c1ccc(F)cc1)C2=O)NCCCC(O)(P(=O)(O)O)P(=O)(O)O", "note": "(centres undefined)", "growth": "107%"}, {"smiles": "COc1ccc(C(=O)n2nc(-c3ccccc3)nc2N)cc1OC", "growth": "85.1%"}, {"smiles": "Cc1cc(C)c(-c2c(N)cc(Br)cc2Br)c(N)c1", "growth": "56.4%"}, {"smiles": "[O-][n+]1c2ccccc2[n+]([O-])c2c3ccccc3[nH]c21", "growth": "75.9%"}, {"smiles": "Cc1c(C(=O)/C=C/Nc2c(Cl)cc(S(N)(=O)=O)cc2Cl)sc2nc3ccccc3n12", "growth": "102%"}, {"smiles": "Cc1ccc(C(C)C)cc1C(=O)C[n+]1ccccc1", "growth": "112%"}, {"smiles": "COc1ccc2c(c1)/C(=C/c1sc(=S)n(Cc3ccco3)c1O)C=N2", "growth": "56.5%"}, {"smiles": "Cc1cc2[nH]c(=O)c3c4ncccc4cn3c2cc1C", "growth": "28.8%"}, {"smiles": "Cc1nc2ccccc2c(/C=C/c2ccccc2)c1C(=O)/C=C/c1ccc(C(F)(F)F)cc1", "growth": "-43.7% (active)"}, {"smiles": "CN1CCN(CC(=O)N2c3cccc4cccc(c34)N(C(=O)CN3CCN(C)CC3)C2c2cn(-c3ccccc3)nc2-c2cccc([N+](=O)[O-])c2)CC1", "growth": "-60.9% (active)"}, {"smiles": "Cc1ccc(S(=O)(=O)N/N=C/C2(c3ccccc3)CC2)cc1", "growth": "102%"}, {"smiles": "COc1cc(Nc2cn[nH]c2-c2ccc(Cl)cc2)cc(OC)c1OC", "growth": "49.4%"}, {"smiles": "CNC(=O)c1cc(-n2ccc3cc(NC(=O)c4ccc(N5CCOCC5)c(C(F)(F)F)c4)ccc32)ccn1", "growth": "77.7%"}, {"smiles": "CN1CCN(c2ccc(-c3cc4c(Nc5ccc(F)c(Cl)c5)ncnn4c3)cc2)CC1", "growth": "91.1%"}]}]}
